Common to all, as to assay: NCI-60 one-dose screen, 48 h (100 = growth as untreated, 0 = no growth, -100 = all killed)
Holding throughout (conditions): 10 µM

The subject of assay [1] is DU-145 prostate.
The subject of assay [2] is K-562 leukemia.
The test system of assay [3] is MALME-3M melanoma.
The subject of assay [4] is MDA-MB-231 breast.
In assay [5] the test system is RXF 393 renal.
Assay [6] deals with SF-268 CNS.
Assay [7] deals with SF-295 CNS.
Assay [8] relates to SF-539 CNS.
For assay [9], the system named is UACC-257 melanoma.
The test system of assay [10] is M14 melanoma.
The subject of assay [11] is HCT-15 colon.
Assay [12] deals with HT29 colon.
Assay [13] concerns SNB-75 CNS.
Assay [14] concerns SNB-19 CNS.
In assay [15] the test system is U251 CNS.
Assay [16] relates to PC-3 prostate.
Assay [17] concerns SK-MEL-5 melanoma.
The test system of assay [18] is UACC-62 melanoma.
Assay [19] relates to LOX IMVI melanoma.
Assay [20] deals with SK-MEL-28 melanoma.

Compounds without any hit were thinned out: in the full panel of roughly 83,000, 20% have a hit.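 Method: cells in 96-well plates; compound added at one concentration; 48 h incubation; percent growth measured; values under 10 scored active.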 A number with no mark means an inactive call. Activity calls are given as the source filed them.

With `CCCCCCCCCCCCCC[n+]1ccccc1`, the growth in assay [1] is -48.6% (active); in assay [2], 0.808% (active); in assay [3], -50.8% (active); in [4] it was -62.6% (active); in assay [5] it was -69.6% (active); in assay [6], -37.3% (active). In addition, the growth is -89.8% (active) in assay [7]; -30.7% (active) in [8]; -70.8% (active) in [9]; -33.5% (active) in assay [10]; 34.5% in assay [11]; -52.4% (active) in assay [12]. Further, the growth in [13] was -39.5% (active); in assay [14], -45.4% (active); in assay [15], -88.3% (active); in assay [16] it was -80.8% (active); in assay [17] it was -95.3% (active); in assay [18] it was -81.1% (active). The values for the growth in [19] and in assay [20] were -72.1% (active) and -23.5% (active), respectively.
On to `c1ccc(COCC[P+](c2ccccc2)(c2ccccc2)c2ccccc2)cc1`, for which the growth in assay [1] is 15%; in assay [2], 3.16% (active); in assay [3] it was 4.01% (active); in assay [4], 5.14% (active); in assay [5], 29.6%; in [6], 15.4%. Further, the growth in [7] is -46% (active); in [8], 18.5%; in assay [9] it was -22.7% (active); in assay [10] it was 10.9%; in assay [11] it was 71.9%; in assay [12], 1.21% (active). Also, the growth in assay [13] was -5.5% (active); in assay [14], 9.79% (active); in assay [15], 5.43% (active); in assay [16], -4.87% (active); in [17], -72% (active); in assay [18], 2.32% (active). For the same compound, the growth is -32.2% (active) in [19] and 14.6% in assay [20].
With `CCOC(=O)c1ccc(NC(=O)Nc2nncs2)cc1`, the growth in assay [1] is -18% (active); in [2], 7.79% (active); in [3] it was 22.2%; in assay [4], 14.8%; in assay [5], -15.2% (active); in assay [6], 29.3%. Besides, the growth in assay [7] is -39.9% (active); in [8], 14.6%; in [9] it was 67.9%; in assay [10] it was 4.02% (active); in assay [11] it was 17.5%; in assay [12], 1.75% (active). The growth is 19.6% in [13]; 58.3% in assay [14]; 17.3% in assay [15]; 20.7% in [16]; -21.2% (active) in assay [17]; 31.2% in [18]. Also, the growth in [19] was 13%; in [20] it was 42.2%.
Turning to `Cc1cc(C)c2nc(C)c(C)[n+]([O-])c2c1`, the growth was 110% in [1]; 89.2% in [2]; 95.6% in assay [3]; 118% in assay [4]; 114% in [5]; 106% in assay [6]. For the same compound, the growth in [7] is 101%; in assay [8] it was 97.2%; in assay [9], 84.8%; in assay [10] it was 102%; in assay [11], 97.6%; in assay [12] it was 96.3%. The growth is 84.1% in assay [13]; 109% in assay [14]; 90.6% in assay [15]; 72.8% in assay [16]; 104% in assay [17]; 105% in assay [18]. In addition, the values for the growth in assay [19] and in assay [20] were 95.4% and 106%, respectively.
Turning to `CCc1nn2c(-c3ccccc3)c(-c3cc(OC)c(OC)c(OC)c3)nc2s1`, the growth in [1] was 102%; in assay [2], 92.1%; in [3], 62.4%; in assay [4] it was 76.8%; in assay [5], 88.9%; in assay [6] it was 96%. In addition, the growth is 89.1% in assay [7]; 97.3% in assay [8]; 107% in [9]; 99.1% in [10]; 72.9% in assay [11]; 74.5% in assay [12]. Further, the growth in [13] is 45.9%; in assay [14] it was 85.3%; in [15] it was 98.8%; in assay [16], 71.4%; in assay [17] it was 71.9%; in assay [18], 71.8%. The figures for the growth in [19] and in assay [20] were 88.2% and 29.5%, respectively.
Regarding `C/C(=N\NC(=S)N1CCCC1)c1ccccn1`, the growth was 16.7% in assay [1]; 7.97% (active) in [2]; -8.16% (active) in assay [3]; 27.9% in assay [4]; 21.5% in [5]; 9.48% (active) in assay [6]. Moreover, the growth was -6.83% (active) in assay [7]; 4.96% (active) in assay [8]; -32.4% (active) in [9]; 6.19% (active) in assay [10]; 31% in assay [11]; 26.3% in assay [12]. The growth in [13] was 39.2%; in assay [14] it was 20.3%; in [15] it was 4.05% (active); in assay [16] it was 24.7%; in assay [17] it was 4.15% (active); in [18] it was -35.9% (active). Further, the growth was 1.56% (active) in assay [19] and 24.3% in assay [20].
On to `O=c1oc2cc(OS(=O)(=O)C3CC3)ccc2c2c1CCCCCC2`, for which the growth in [1] was 91.4%; in assay [2], 51.2%; in assay [3], 95.3%; in assay [4], 78.3%; in [5], 88.3%; in [6], 94.4%. The growth in assay [7] is 75.3%; in assay [8] it was 82.2%; in assay [9], 92.8%; in [10] it was 81.4%; in assay [11], 72.8%; in assay [12], 25.9%. In addition, the growth in [13] was 98.7%; in [14], 88.2%; in assay [15], 79.1%; in [16] it was 68.7%; in assay [17] it was 37.3%; in assay [18], 71.3%. In addition, the figures for the growth in assay [19] and in assay [20] were 85.8% and 93.7%, respectively.
For the compound `COc1ccccc1NC1=C(N2CCCCC2)C(=O)c2ccccc2C1=O`, the growth in [1] was 105%; in assay [2], 75.5%; in assay [3] it was 96.9%; in [4] it was 83%; in [5], 67.1%; in assay [6], 88.8%. In addition, the growth in [7] was 67.1%; in assay [8] it was 93.6%; in assay [9], 76.7%; in [10] it was 89.9%; in assay [11] it was 86.1%; in [12] it was 70.6%. Moreover, the growth in [13] was 71.1%; in assay [14], 90.2%; in [15], 84.5%; in assay [16], 33.5%; in [17] it was 69%; in [18] it was 81.4%. Further, the growth is 86.8% in assay [19] and 96.1% in [20].

Values taken from PubChem BioAssay (NCI).
